Test systems include NCI-H23 lung; NCI-H226 lung; NCI-H322M lung; HOP-62 NSCLC; NCI-H460 lung; HOP-92 NSCLC; NCI-H522 lung; A549/ATCC NSCLC; 786-0 renal; COLO 205 colon; DU-145 prostate; K-562 leukemia; MALME-3M melanoma; MDA-MB-231 breast; RXF 393 renal; SF-268 CNS; SF-295 CNS; SF-539 CNS; UACC-257 melanoma; M14 melanoma.
Experiment in all cases: NCI-60 one-dose screen, 48 h (100 = growth as untreated, 0 = no growth, -100 = all killed)
Holding throughout (conditions): 10 µM unless noted

Structures are written as SMILES. Compounds without any hit were thinned out: in the full panel of roughly 83,000, 20% have a hit.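 Cells were grown in 96-well plates and exposed to the test compound at a single concentration for 48 hours; results are reported as percent growth, with values below 10 considered active.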 Values without a mark were called inactive. Calls of active or inactive are those of the source.

Take `O=C1O[C@H]([C@H](O)CO)C(O)=C1O`: the growth in the experiment with NCI-H23 lung was 97.7%; with NCI-H226 lung, 103%; with NCI-H322M lung, 104%; in the experiment with HOP-62 NSCLC, 107%; in the experiment with NCI-H460 lung, 104%; in the experiment on HOP-92 NSCLC, 109%. Also, the growth is 88.4% with NCI-H522 lung; 104% in the experiment with A549/ATCC NSCLC; 103% in the experiment on 786-0 renal; 107% in the experiment with COLO 205 colon; 100% in the experiment on DU-145 prostate; 107% in the experiment on K-562 leukemia. Further, the growth with MALME-3M melanoma was 119%; in the experiment with MDA-MB-231 breast it was 97.1%; in the experiment with RXF 393 renal it was 100%; with SF-268 CNS, 117%; in the experiment with SF-295 CNS, 110%; in the experiment with SF-539 CNS, 108%. Besides, the results for the growth with UACC-257 melanoma and in the experiment on M14 melanoma were 103% and 106%, respectively.
Take `CC(C)(C)n1cc(-c2ccnc(NCCNS(=O)(=O)c3ccccc3)c2)c(-c2cccc(O)c2)n1`: the growth with NCI-H23 lung is 70.3%; with NCI-H226 lung, 60.4%; in the experiment on NCI-H322M lung it was 78.1%; in the experiment on HOP-62 NSCLC, 82.5%; with NCI-H460 lung, 36.7%; in the experiment on HOP-92 NSCLC, 77.8%. Also, the growth was 57.7% with NCI-H522 lung; 47.1% in the experiment with A549/ATCC NSCLC; 18.5% with 786-0 renal; 6.61% (active) in the experiment on COLO 205 colon; 68.9% with DU-145 prostate; 7.69% (active) in the experiment with K-562 leukemia. Further, the growth with MALME-3M melanoma was 59.4%; in the experiment on MDA-MB-231 breast, 42.7%; in the experiment with RXF 393 renal, 61.6%; in the experiment with SF-268 CNS, 63.3%; with SF-295 CNS, 48.3%; in the experiment with SF-539 CNS it was 52.2%. For the same compound, the growth in the experiment with UACC-257 melanoma was 65.8%; with M14 melanoma, 53.9%.
Turning to `CC[C@@H](C)OC(=O)c1nn(C(C)=O)c2ccccc12`, the growth with NCI-H23 lung was 91.6%; in the experiment with NCI-H226 lung, 85.1%; in the experiment with NCI-H322M lung, 107%; in the experiment on HOP-62 NSCLC, 105%; with NCI-H460 lung, 112%; in the experiment on HOP-92 NSCLC it was 104%. Moreover, the growth was 87.1% with NCI-H522 lung; 90% in the experiment on A549/ATCC NSCLC; 103% in the experiment with 786-0 renal; 108% with COLO 205 colon; 107% in the experiment with DU-145 prostate; 112% in the experiment on K-562 leukemia. For the same compound, the growth was 109% in the experiment with MALME-3M melanoma; 98.8% in the experiment with MDA-MB-231 breast; 99.4% in the experiment with RXF 393 renal; 104% with SF-268 CNS; 93.1% with SF-295 CNS; 105% in the experiment with SF-539 CNS. Further, the growth in the experiment on UACC-257 melanoma is 101%; with M14 melanoma, 102%.
Regarding `Nc1nc2ccc(-c3nc4ccc5[nH]ncc5c4c4c3CCC4)cc2s1`, the growth in the experiment with NCI-H23 lung is 24.2%; in the experiment with NCI-H226 lung, 22.7%; in the experiment on NCI-H322M lung, 25.8%; in the experiment on HOP-62 NSCLC, 3.53% (active); in the experiment with NCI-H460 lung, 2.53% (active); in the experiment with HOP-92 NSCLC, -4.3% (active). Besides, the growth is -29.4% (active) with NCI-H522 lung; 32.2% in the experiment with A549/ATCC NSCLC; 25.6% in the experiment with 786-0 renal; -2.69% (active) in the experiment on COLO 205 colon; 16.5% with DU-145 prostate; 19.4% with K-562 leukemia. For the same compound, the growth in the experiment on MALME-3M melanoma was -2.7% (active); in the experiment on MDA-MB-231 breast it was 42.2%; in the experiment with RXF 393 renal it was -21.9% (active); with SF-268 CNS it was 37.7%; with SF-295 CNS, 13.6%; in the experiment on SF-539 CNS, 3.96% (active). Moreover, the values for the growth in the experiment on UACC-257 melanoma and in the experiment on M14 melanoma were 36.9% and 29.1%, respectively.
As for `CC[C@]12C=CCN3CC[C@@]4(c5ccc(OC)cc5N(C)[C@H]4[C@@](O)(C(=O)OC)[C@@H]1OC(=O)CCC(=O)N[C@@H](Cc1c[nH]c4ccccc14)C(=O)OC)[C@@H]32`, the growth in the experiment on NCI-H23 lung is 101%; with NCI-H226 lung, 104%; with NCI-H322M lung, 98.5%; in the experiment on HOP-62 NSCLC, 90.1%; in the experiment on NCI-H460 lung, 96.6%; with HOP-92 NSCLC, 66.8%. Besides, the growth in the experiment with NCI-H522 lung is 78.6%; in the experiment with A549/ATCC NSCLC, 86.8%; with 786-0 renal, 91.5%; with COLO 205 colon, 98.8%; with DU-145 prostate it was 99.4%; with K-562 leukemia, 85.7%. Moreover, the growth in the experiment with MALME-3M melanoma is 57.2%; in the experiment on MDA-MB-231 breast it was 67.6%; in the experiment on RXF 393 renal, 15.5%; in the experiment with SF-268 CNS, 85.5%; in the experiment on SF-295 CNS it was 99.3%; in the experiment on SF-539 CNS, 102%. For the same compound, the growth in the experiment on UACC-257 melanoma is 67%; in the experiment with M14 melanoma, 97.3%.
For the compound `Nc1cc(O)cc2cccnc12`, the growth with NCI-H23 lung is 53.1%; in the experiment with NCI-H226 lung it was 94.4%; with NCI-H322M lung, 104%; with HOP-62 NSCLC it was 86.6%; in the experiment with NCI-H460 lung it was 67.6%; in the experiment on HOP-92 NSCLC, 103%. Also, the growth with NCI-H522 lung was 50.6%; in the experiment on A549/ATCC NSCLC, 86.3%; in the experiment with 786-0 renal, 105%; with COLO 205 colon, 113%; in the experiment with DU-145 prostate it was 107%; with K-562 leukemia, 88%. The growth with MALME-3M melanoma was 89.8%; in the experiment on MDA-MB-231 breast it was 78.5%; in the experiment on RXF 393 renal, 135%; in the experiment on SF-268 CNS, 107%; with SF-295 CNS it was 95.4%; in the experiment with SF-539 CNS it was 101%. Also, the growth was 91.2% with UACC-257 melanoma and 83.8% with M14 melanoma.
In the case of `Nc1c(C(=O)Nc2cccc3c2OCCO3)sc2nc3c(cc12)C(=O)CCC3`, the growth was 46.4% in the experiment with NCI-H23 lung; 27.9% in the experiment with NCI-H226 lung; 45.3% in the experiment with NCI-H322M lung; 46% in the experiment with HOP-62 NSCLC; 8.5% (active) with NCI-H460 lung; 107% in the experiment on HOP-92 NSCLC. Moreover, the growth in the experiment with NCI-H522 lung is 2.24% (active); in the experiment with A549/ATCC NSCLC, 37.7%; with 786-0 renal, 44.5%; with COLO 205 colon, -3.5% (active); in the experiment with DU-145 prostate it was 22.2%; with K-562 leukemia, 13.7%. The growth is 56.8% in the experiment with MALME-3M melanoma; 14.7% in the experiment with MDA-MB-231 breast; -18.5% (active) in the experiment on RXF 393 renal; 60.7% in the experiment on SF-268 CNS; 21.9% with SF-295 CNS; -26.3% (active) with SF-539 CNS. For the same compound, the growth in the experiment on UACC-257 melanoma was 90.6%; in the experiment on M14 melanoma, 33.6%.

The values are drawn from PubChem BioAssay (NCI).
